Potency and affinity values are given separately. Inconclusive results are not listed. Calls of active or inactive are those of the source.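 The calls were made as follows: active = raises choline transporter activity at one or more tested doses and gives a fitted dose-response curve; inconclusive = no clear call, values can overlap the other calls; inactive = no choline transporter activation at any dose, or no curve.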
biological target: High affinity choline transporter 1 (Homo sapiens) (UniProt Q9GZV3); experiment: human choline transporter potentiators, potency – cell-based, 10-point CRC, membrane potential dye, dose response (AID 602376); details: HEK293-CHT, choline-induced membrane potential dye, cells express CHT LV-AA mutant; series mostly up to 67 µM
Sequence (Q9GZV3 whole entry, looked up): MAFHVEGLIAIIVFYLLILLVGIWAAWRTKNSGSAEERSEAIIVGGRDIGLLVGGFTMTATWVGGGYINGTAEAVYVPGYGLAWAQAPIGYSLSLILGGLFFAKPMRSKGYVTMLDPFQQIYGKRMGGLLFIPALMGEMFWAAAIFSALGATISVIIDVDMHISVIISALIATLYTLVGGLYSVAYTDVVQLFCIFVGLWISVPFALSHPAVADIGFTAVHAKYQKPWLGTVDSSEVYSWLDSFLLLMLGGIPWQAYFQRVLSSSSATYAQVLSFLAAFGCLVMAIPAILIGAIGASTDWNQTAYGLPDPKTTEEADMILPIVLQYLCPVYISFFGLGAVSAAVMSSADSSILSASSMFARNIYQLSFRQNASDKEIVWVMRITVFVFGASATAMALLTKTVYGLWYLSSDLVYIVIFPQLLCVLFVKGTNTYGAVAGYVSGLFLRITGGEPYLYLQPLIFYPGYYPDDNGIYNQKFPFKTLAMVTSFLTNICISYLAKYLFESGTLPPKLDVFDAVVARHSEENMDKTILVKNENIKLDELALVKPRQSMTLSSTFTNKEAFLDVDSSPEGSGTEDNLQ

outcome, inactive:
CCC(=O)N(CCC(c1ccc(C)cc1)c1ccco1)Cc1ccco1 (stereo not given), COc1ccc(CN2CCC(N(CCc3ccccc3)Cc3ccccc3)CC2)c(OC)c1, CCC(C)Nc1nc(CN2CCOCC2)nc2sc3c(c12)CCC3 (stereo not given), CCOC(=O)c1cc2c(=O)n3ccccc3nc2n(CC2CCCO2)c1=NC(=O)/C=C/c1ccccc1 (stereo not given), O=c1c2ccccc2n(CC(O)CN2CCOCC2)c2ccccc12 (stereo not given), Cc1ccc(Cl)cc1N1CCN(C(=O)C2CCC(=O)N(C3CCCCCC3)C2)CC1 (stereo not given), Cc1cc(N2CCN(Cc3cn(C)nc3-c3ccccc3F)CC2)cc(C)n1, CCN1CCc2nc(NC(=O)C(c3ccccc3)c3ccccc3)sc2C1, CCOC(=O)C[C@H]1c2ccccc2S(=O)(=O)N1Cc1cccc(C(F)(F)F)c1, CCOC(=O)c1c(C)n(-c2ccccc2)c2ccc(OCCN(C)C)cc12, O=C(c1ccco1)N(CCC(c1ccccc1)c1ccco1)Cc1ccccc1 (stereo not given), FC(F)(F)COc1nc(OCC(F)(F)F)nc(N2CCN(c3ccccc3)CC2)n1, CCOC(=O)C1(CC2CC2)CCN(Cc2cn[nH]c2-c2cccc(F)c2)CC1, CCn1cc(C(=O)OCC(=O)OC2CC(C)CCC2C(C)C)c(=O)c2ccc(C)nc21 (stereo not given), Cn1c(=O)c2c(nc(CN3CCN(c4cccc(Cl)c4)CC3)n2CCc2ccccc2)n(C)c1=O, CC(C)CCNC(=O)/C=C/c1ccc(Br)cc1, CCc1ccc(NC(=O)CSc2nc3ccccc3c(=O)n2CCCN2CCC(C)CC2)cc1, COc1ccc(C(=O)c2coc3ccc(O)c(CN4CCOCC4)c23)cc1, C/C(=N\NC(=O)c1nnn(-c2nonc2N)c1CN1CCC(C)CC1)c1cccc(Br)c1, COC(=O)c1sc(NC(=O)C(C)c2ccccc2)nc1C (stereo not given)

Reference: PubChem BioAssay AID602376 (Johns Hopkins Ion Channel Center, 2012)
